According to PubChem BioAssay (Tox21):
A number with no mark means an inactive call. Records with an inconclusive call do not appear. Entries that show only a call come without a potency. The source made the active and inactive calls. Unless noted, calls come from the whole dose curve; as a rule, active = well fitted curve in the direction sought with a large enough effect in the repeat runs; inconclusive = weak or mixed curves; inactive = no such curve, though single readings can be large; an effect the other way counts as inactive or inconclusive.

Tests used:
[1] = target: Progesterone receptor (Homo sapiens) (UniProt P06401); assay: qHTS assay to identify small molecule antagonists of the progesterone receptor (PR) signaling pathway (AID 1346795; active = well fitted inhibition curve with a large enough effect in the signal ratio in the repeat runs, not every such curve was filed as active; the % refers to the signal ratio; note: potency is the fitted concentration of half-maximal effect)
Summary of the method: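 In HEK293T cells bearing the PR-UAS-bla reporter, compound effects on promegestone-driven (1 nM) beta-lactamase expression are assessed after 16 hr using a fluorescent FRET substrate incubated 2 hr at room temperature.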

[2] = qHTS assay to identify small molecule antagonists of the progesterone receptor (PR) signaling pathway - cell viability counter screen (AID 1346798); note: series mostly up to about 92 µM; nearly all actives have a fitted effect of over 50% in size
Summary of the method: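 Following a 4 hr attachment, PR-UAS-bla HEK293T cells in charcoal-stripped FBS medium were exposed to compounds with R5020 for 16 hr; CellTiter-Glo was added and luminescence read after 30 min at room temperature.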

[3] = qHTS assay to identify small molecule agonists of the progesterone receptor (PR) signaling pathway - cell viability counter screen (AID 1346799; calls by dose curve; note: nearly all actives have a fitted effect of over 45% in size)
Summary of the method: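 Here, 3,000 PR-UAS-bla HEK293T cells per well were treated with compounds for 16 hr after a 6 hr preincubation at 37C and 5% CO2; cell viability is the CellTiter-Glo luminescence signal.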

[4] = qHTS assay to identify small molecule antagonists of the TGF-beta/Smad signaling pathway - cell viability counter screen (AID 1346824); note: nearly all actives have a fitted effect of over 50% in size
Summary of the method: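 SBE-bla HEK 293T cells, incubated overnight, then compound plus 0.25 ng/mL TGF-beta1 (stock added) for 5 hr at 37 C. Viability was read in the same wells by CellTiter-Glo luminescence after 30 min at room temperature.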

[5] = qHTS assay to identify small molecule agonists of the TGF-beta/Smad signaling pathway - cell viability counter screen (AID 1346829); note: top concentration of the series differs between compounds; nearly all actives have a fitted effect of over 45% in size
Summary of the method: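 Here the cytotoxicity of library compounds is measured in SBE-bla HEK 293T cells treated for 5 hr, using CellTiter-Glo added to wells already read for the beta-lactamase reporter.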

[6] = qHTS assay to identify small molecule agonists of the TGF-beta/Smad signaling pathway (AID 1346859; active = well fitted activation curve with a large enough effect in the signal ratio in the repeat runs, not every such curve was filed as active; the % refers to the signal ratio; note: series mostly up to about 77 µM)
Summary of the method: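 Each well held 4,000 SBE-bla HEK 293T cells incubated overnight before compound addition; 5 hr later the cleavable FRET substrate went on for 2 hr at room temperature, and fluorescence was read at two emissions.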

[7] = target: Thyrotropin-releasing hormone receptor (Homo sapiens) (UniProt P34981); assay: qHTS assay to identify small molecule antagonists of the thyrotropin-releasing hormone receptor (TRHR) signaling pathway (AID 1346877; active = well fitted inhibition curve with a large enough effect in the repeat runs, not every such curve was filed as active; note: series mostly up to about 51 µM)
Summary of the method: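 Calcium signal in dye-loaded TRHR/HEK293 cells; compounds added 5 min before TRH (1 nM final); fluorescence monitored 3 min at 1 s steps.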

[8] = target: Thyrotropin-releasing hormone receptor (Homo sapiens) (UniProt P34981); assay: qHTS assay to identify small molecule agonists of the thyrotropin-releasing hormone receptor (TRHR) signaling pathway (AID 1346891; calls by dose curve; note: series mostly up to about 58 µM)
Summary of the method: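 Screening of agonists relied on calcium signalling in HEK293 cells expressing human TRHR: dye loading 2 h at 37 °C preceded compound addition and a 3-min fluorescence time course.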

[9] = Human pregnane X receptor (PXR) small molecule agonists, qHTS cell viability counter screen (AID 1346977); note: nearly all actives have a fitted effect of over 50% in size
Summary of the method: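 Tox21 qHTS format; PXR-Luc HepG2, 2,000/well, charcoal-stripped FBS 5%. Cpd exposure 24hr. Read: CellTiter-Fluor fluorescence, multiplexed with luciferase.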

[10] = Caspase-3/7 induction in HepG2 cells by small molecules, qHTS assay (AID 1346978); note: nearly all actives have a fitted effect of over 15% in size
Summary of the method: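 Wild-type HepG2 cells, 2,000/well, settled 5 hr at 37 C and 5% CO2, then compound-treated for 17 hr; caspase-3/7 activity read by luminescent Caspase-Glo 3/7 after 30 min at room temperature.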

[11] = Caspase-3/7 induction in CHO-K1 cells by small molecules, qHTS cell viability counter screen (AID 1346979); note: nearly all actives have a fitted effect of over 35% in size; note: potency is the fitted concentration of half-maximal effect
Summary of the method: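 CellTiter-Fluor viability check, qHTS format: wild-type CHO-K1, 16hr compound treatment, 1hr reagent incubation, fluorescence read.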

[12] = Caspase-3/7 induction in CHO-K1 cells by small molecules, qHTS assay (AID 1346980); note: nearly all actives have a fitted effect of over 15% in size
Summary of the method: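 Wild-type CHO-K1 cells exposed to compounds for 17hr at 37 C, 5% CO2. Caspase-3/7 activity then measured by Caspase-Glo 3/7 luminescence after 30min at room temperature.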

[13] = target: Acetylcholinesterase (Homo sapiens) (UniProt P22303); assay: Acetylcholinesterase (AChE) small molecule antagonists: colormetric cell-based qHTS assay (AID 1347395; calls by dose curve; note: nearly all actives have a fitted effect of over 30% in size)
Summary of the method: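 AChE inhibition read colorimetrically via DTNB–thiocholine in SH-SY5Y cells. Compound 30 min, substrate 90 min, both 37 C.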

[14] = target: Acetylcholinesterase (Homo sapiens) (UniProt P22303); assay: Acetylcholinesterase (AChE) small molecule antagonists: enzyme-based qHTS assay (AID 1347397; calls by dose curve; note: nearly all actives have a fitted effect of over 55% in size); conditions: Potency: AChE enzyme activity inhibition; outcome: AChE enzyme activity inhibition
Summary of the method: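 In this quantitative HTS, compounds from the Tox21 10K collection were preincubated 30 min at ambient temperature with recombinant human AChE dispensed at 50 mU/mL. Hydrolysis of acetylthiocholine was then followed for 10 min by DTNB colour development.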

[15] = target: Acetylcholinesterase (Homo sapiens) (UniProt P22303); assay: Acetylcholinesterase (AChE) small molecule antagonists: fluorescence cell-based qHTS assay (AID 1347398; calls by dose curve; note: nearly all actives have a fitted effect of over 50% in size); conditions: Potency: AChE activity; outcome: AChE activity
Summary of the method: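 Cells (SH-SY5Y) attached overnight, were dosed with compound or DMSO vehicle for 30 min at 37 C, and then incubated 40 min at room temperature with acetylthiocholine and Thiolite Green; green fluorescence indexed AChE activity.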

[16] = Caspase-3/7 induction in HepG2 cells by small molecules, qHTS cell viability counter screen (AID 1346981); note: series mostly up to about 92 µM; nearly all actives have a fitted effect of over 30% in size
Summary of the method: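 After a 5-hr attachment period at 37 C and 5% CO2, wild-type HepG2 cells received compounds in DMSO. Sixteen hours later CellTiter-Fluor was dispensed and the fluorescent signal quantified after a further hour.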

[17] = target: Nuclear receptor subfamily 1 group I member 2 (Homo sapiens) (UniProt O75469); assay: Human pregnane X receptor (PXR) small molecule agonists, qHTS assay (AID 1346982); note: nearly all actives have a fitted effect of over 35% in size; note: potency is the fitted concentration of half-maximal effect
Summary of the method: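 Tox21 qHTS; PXR-Luc HepG2; compounds pinned from DMSO; 24 hr, 37 C; ONE-Glo luciferase detection, 30 min room temperature.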

[18] = target: Nuclear receptor subfamily 1 group I member 2 (Rattus norvegicus) (UniProt Q9R1A7); assay: Rat pregnane X receptor (rPXR) activation by small molecules, qHTS assay (AID 1346983); conditions: rPXR luciferase reporter cells, One-Glo luminescence, 24 h; stronger effect = higher value; note: nearly all actives have a fitted effect of over 20% in size
Summary of the method: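 Cell-based rPXR activation assay: rPXR cells, 2,000 per well, rested 5hr at 37 C, then exposed to compounds in DMSO for 24 hr at 37 C. Luciferase activity read by One-Glo luminescence after 30 min at room temperature.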

[19] = target: Nuclear receptor subfamily 1 group I member 2 (Homo sapiens) (UniProt O75469); assay: CYP3A4 induction through human pregnane X receptor (PXR) by small molecules, qHTS assay (AID 1346984); note: nearly all actives have a fitted effect of over 40% in size
Summary of the method: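 Cells (DPX-2; HepG2 with PXR element plus CYP3A4-promoter luciferase) settled 5hr, then were treated 24hr at 37C. A 3hr, 3uM-final Luciferin-IPA step preceded luminescence measurement with One-Glo.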

[20] = target: Nuclear receptor subfamily 1 group I member 2 (Homo sapiens) (UniProt O75469); assay: Human pregnane X receptor (PXR) activation by small molecules, qHTS assay (AID 1346985); note: nearly all actives have a fitted effect of over 40% in size
Summary of the method: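 DPX-2 cells (HepG2 co-transfected with a PXR response element and a CYP3A4-promoter luciferase construct) were seeded at 2,000 per well, rested 5 hr at 37C, then exposed to DMSO-dissolved compounds for 24 hr. Activation was read as luciferase luminescence.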

Acetylcholinesterase (Homo sapiens), sequence (P22303 whole entry, looked up): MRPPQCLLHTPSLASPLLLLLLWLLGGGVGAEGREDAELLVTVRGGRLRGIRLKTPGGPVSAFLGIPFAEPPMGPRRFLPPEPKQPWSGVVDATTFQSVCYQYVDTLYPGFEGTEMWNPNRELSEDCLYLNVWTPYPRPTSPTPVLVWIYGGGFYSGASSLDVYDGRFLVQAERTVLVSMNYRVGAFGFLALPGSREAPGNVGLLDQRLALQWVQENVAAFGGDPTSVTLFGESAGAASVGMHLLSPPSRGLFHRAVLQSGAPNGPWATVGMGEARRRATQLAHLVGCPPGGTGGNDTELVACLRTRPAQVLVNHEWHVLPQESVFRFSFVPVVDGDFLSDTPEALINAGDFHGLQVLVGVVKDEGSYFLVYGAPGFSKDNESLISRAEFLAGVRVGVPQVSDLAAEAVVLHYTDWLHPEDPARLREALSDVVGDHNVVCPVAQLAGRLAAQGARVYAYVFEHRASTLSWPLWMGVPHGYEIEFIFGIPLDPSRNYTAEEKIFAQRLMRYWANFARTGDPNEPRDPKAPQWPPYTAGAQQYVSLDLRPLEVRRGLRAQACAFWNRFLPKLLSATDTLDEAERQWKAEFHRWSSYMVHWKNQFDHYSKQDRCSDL
Nuclear receptor subfamily 1 group I member 2 (Homo sapiens), sequence (O75469 whole entry, looked up): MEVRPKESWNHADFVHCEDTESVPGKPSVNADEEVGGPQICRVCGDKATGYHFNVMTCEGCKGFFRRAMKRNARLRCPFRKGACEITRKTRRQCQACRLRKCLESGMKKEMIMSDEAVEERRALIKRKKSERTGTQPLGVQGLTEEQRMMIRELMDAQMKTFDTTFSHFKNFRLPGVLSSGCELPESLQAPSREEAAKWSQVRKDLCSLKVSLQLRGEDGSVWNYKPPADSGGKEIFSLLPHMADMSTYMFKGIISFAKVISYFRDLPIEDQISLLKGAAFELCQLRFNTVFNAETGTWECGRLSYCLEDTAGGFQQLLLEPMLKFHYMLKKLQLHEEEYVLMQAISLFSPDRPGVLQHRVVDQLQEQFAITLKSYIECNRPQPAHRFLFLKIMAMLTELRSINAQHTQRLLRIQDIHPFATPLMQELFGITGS
Thyrotropin-releasing hormone receptor (Homo sapiens), sequence (P34981 whole entry, looked up): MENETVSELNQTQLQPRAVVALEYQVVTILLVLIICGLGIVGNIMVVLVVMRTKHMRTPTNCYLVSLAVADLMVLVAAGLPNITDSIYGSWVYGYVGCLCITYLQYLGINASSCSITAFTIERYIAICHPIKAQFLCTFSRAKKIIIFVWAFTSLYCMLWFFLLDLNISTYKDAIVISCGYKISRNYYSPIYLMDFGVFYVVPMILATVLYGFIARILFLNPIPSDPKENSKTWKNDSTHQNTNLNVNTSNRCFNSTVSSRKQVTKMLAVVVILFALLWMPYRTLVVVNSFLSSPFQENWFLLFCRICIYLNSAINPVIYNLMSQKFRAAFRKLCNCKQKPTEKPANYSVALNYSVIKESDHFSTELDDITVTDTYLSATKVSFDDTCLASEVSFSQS
Progesterone receptor (Homo sapiens), sequence (P06401 whole entry, looked up): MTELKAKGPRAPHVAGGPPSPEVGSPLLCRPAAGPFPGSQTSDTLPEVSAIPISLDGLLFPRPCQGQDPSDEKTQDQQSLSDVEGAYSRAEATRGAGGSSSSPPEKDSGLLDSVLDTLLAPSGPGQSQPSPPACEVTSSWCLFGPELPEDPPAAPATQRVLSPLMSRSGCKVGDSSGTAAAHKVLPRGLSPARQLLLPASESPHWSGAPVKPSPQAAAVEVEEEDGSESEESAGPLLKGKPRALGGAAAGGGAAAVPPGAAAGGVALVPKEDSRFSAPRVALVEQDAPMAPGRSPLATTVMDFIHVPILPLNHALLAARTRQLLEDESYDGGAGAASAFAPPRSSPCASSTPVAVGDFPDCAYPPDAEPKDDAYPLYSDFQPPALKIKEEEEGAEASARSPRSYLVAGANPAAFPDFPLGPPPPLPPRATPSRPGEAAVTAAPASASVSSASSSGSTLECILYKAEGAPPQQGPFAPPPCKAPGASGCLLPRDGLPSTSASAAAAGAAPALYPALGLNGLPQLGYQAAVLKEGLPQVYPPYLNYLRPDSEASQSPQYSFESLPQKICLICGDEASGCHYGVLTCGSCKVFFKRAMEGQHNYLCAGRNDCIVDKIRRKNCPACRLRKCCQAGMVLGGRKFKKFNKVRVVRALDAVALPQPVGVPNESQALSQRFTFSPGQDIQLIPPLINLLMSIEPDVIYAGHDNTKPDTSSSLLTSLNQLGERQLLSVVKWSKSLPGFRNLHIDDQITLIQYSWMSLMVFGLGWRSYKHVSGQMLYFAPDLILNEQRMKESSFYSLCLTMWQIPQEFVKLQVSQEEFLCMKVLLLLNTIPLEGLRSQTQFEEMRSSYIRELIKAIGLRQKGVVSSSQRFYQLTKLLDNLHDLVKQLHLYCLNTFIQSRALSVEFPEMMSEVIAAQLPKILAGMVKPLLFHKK
Nuclear receptor subfamily 1 group I member 2 (Rattus norvegicus), sequence (Q9R1A7 whole entry, looked up): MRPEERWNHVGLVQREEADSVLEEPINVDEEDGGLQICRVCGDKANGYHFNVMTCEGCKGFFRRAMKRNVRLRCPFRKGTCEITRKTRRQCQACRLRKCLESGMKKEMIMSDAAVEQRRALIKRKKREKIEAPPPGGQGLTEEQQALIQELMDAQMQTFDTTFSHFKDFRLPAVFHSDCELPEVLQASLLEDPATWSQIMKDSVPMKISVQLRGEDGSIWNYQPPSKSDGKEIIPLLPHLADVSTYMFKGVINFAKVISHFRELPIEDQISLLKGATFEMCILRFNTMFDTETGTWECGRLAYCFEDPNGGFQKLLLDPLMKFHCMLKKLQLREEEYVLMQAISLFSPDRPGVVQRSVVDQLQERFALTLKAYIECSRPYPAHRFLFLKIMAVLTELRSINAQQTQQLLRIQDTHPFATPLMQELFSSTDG

Row | Compound | Potency [1] | Potency [2] | Potency [3] | Potency [4] | Potency [5] | outcome [6] | Potency [7] | outcome [8] | Potency [9] | Potency [10] | Potency [11] | Potency [12] | Potency [13] | Potency [14] | Potency [15] | Potency [16] | Potency [17] | max activation [18] | outcome [19] | Potency [20]
1 | CCCN(CCC)C(=O)Cc1c(-c2ccc(Cl)cc2)nc2ccc(Cl)cn12 | 10.6 µM (active) | inactive | inactive | inactive | inactive | inactive | inactive | inactive | inactive | inactive | 33.5 µM (active) | inactive | inactive | inactive | inactive | – | – | – | – | –
2 | COc1cc(CC#N)cc(OC)c1OC | inactive | inactive | inactive | inactive | inactive | inactive | inactive | inactive | inactive | – | inactive | inactive | inactive | inactive | inactive | inactive | inactive | – | – | –
3 | NC(=O)CF | inactive | inactive | inactive | inactive | inactive | inactive | inactive | inactive | inactive | inactive | inactive | inactive | inactive | inactive | inactive | inactive | inactive | – | – | –
4 | CCC(C)Cl (stereo not drawn) | inactive | inactive | inactive | inactive | inactive | inactive | inactive | inactive | inactive | inactive | inactive | inactive | inactive | inactive | inactive | inactive | inactive | – | – | –
5 | COc1ccccc1N1CCNCC1 | inactive | inactive | inactive | inactive | inactive | inactive | inactive | inactive | inactive | inactive | inactive | inactive | – | – | – | inactive | inactive | -3.01% | inactive | inactive
6 | CCCCC(CC)COC(=O)c1c(Br)c(Br)c(Br)c(Br)c1C(=O)OCC(CC)CCCC (stereo not drawn) | inactive | inactive | inactive | inactive | inactive | inactive | inactive | inactive | inactive | inactive | inactive | inactive | inactive | inactive | inactive | – | 16.8 µM (active) | – | – | –
7 | CCN(C(C)=O)c1cccc(-c2ccnc3c(C#N)cnn23)c1 | inactive | inactive | inactive | inactive | inactive | inactive | inactive | inactive | inactive | inactive | inactive | inactive | inactive | inactive | inactive | inactive | inactive | -2.18% | inactive | inactive
